Reference: article PMC4336329 (PLoS ONE, 2015)
About 14,000 (4.5%) of roughly 310,000 compounds showed an effect of 50% or more. Effects have a minus sign here. The list comes from a sample in which strong results are over-represented; it also holds similar structures and randomly drawn compounds.

Biological target: human ether-à-go-go-related gene (hERG) potassium channel (human, UniProt Q12809)
Experiment: primary screen, population patch clamp on CHO cells stably expressing hERG; higher = less effect of the substance
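Also: peak tail current of the secondary pulse compared with the same well before compound.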

Chain of human ether-à-go-go-related gene (hERG) potassium channel (Q12809 whole entry, looked up): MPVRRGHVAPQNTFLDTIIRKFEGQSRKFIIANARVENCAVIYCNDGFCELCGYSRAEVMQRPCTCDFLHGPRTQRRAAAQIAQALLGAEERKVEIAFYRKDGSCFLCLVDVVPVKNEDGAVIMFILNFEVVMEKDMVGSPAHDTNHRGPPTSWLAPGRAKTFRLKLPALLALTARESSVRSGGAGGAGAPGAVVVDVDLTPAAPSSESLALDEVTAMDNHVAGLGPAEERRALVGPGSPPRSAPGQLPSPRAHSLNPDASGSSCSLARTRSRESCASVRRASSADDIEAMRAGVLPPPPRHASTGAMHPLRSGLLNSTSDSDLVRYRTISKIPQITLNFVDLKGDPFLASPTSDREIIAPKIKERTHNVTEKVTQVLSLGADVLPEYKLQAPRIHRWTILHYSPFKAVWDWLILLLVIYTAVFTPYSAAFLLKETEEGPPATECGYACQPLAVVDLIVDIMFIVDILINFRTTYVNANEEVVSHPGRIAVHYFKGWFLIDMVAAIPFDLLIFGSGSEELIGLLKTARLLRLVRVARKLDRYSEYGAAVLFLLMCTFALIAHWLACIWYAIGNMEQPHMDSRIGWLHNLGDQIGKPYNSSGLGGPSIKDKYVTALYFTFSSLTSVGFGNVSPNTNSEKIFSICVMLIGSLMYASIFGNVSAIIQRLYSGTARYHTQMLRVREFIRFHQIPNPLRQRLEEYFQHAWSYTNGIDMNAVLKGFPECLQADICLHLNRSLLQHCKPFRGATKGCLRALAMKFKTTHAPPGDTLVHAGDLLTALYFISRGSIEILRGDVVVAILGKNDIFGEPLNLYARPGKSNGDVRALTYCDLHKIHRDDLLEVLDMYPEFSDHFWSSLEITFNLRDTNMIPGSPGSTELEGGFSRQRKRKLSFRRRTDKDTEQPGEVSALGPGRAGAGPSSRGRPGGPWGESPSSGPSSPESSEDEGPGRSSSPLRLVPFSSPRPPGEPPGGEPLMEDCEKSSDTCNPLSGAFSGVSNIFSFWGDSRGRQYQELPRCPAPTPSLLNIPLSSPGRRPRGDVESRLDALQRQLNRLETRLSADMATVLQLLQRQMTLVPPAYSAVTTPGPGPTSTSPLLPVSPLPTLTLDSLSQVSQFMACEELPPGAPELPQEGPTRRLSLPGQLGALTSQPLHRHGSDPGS

Row | Compound | hERG current change (%, negative = inhibition) at 10uM
1 | CCC1CCC(N2CCN(c3ccccc3F)CC2)CC1 (centres unmarked) | -22.2%
2 | CC(=O)c1cccc(NC(=O)c2ccc3c(c2)C(=O)N(Cc2cccnc2)C3=O)c1 | -9.85%
3 | O=C(CSc1nc2cc(Cl)ccc2c(=O)n1Cc1ccco1)Nc1ccc(S(=O)(=O)N2CCOCC2)cc1 | -13.6%
4 | CC1CN(C(=S)Nc2ccc(SC(F)F)cc2)CC(C)O1 (centres unmarked) | -27.6%
5 | CCOC(=O)c1ccc(S(=O)(=O)N2CCN(CC(O)COc3cccc(C(C)=O)c3)CC2)cc1.O=C(O)C(=O)O (centres unmarked) | -6.64%
6 | CC(=O)c1cccc(NS(=O)(=O)c2ccc3c(c2)oc(=O)n3C)c1 | -6.14%
7 | CCCS(=O)(=O)N1CCCC(C(=O)NC(C)c2ccc3c(c2)OCCO3)C1 (centres unmarked) | 9.55%
8 | O=C(NCc1ccc(F)cc1)C1CCCN(c2cnccn2)C1 (centres unmarked) | -65%
9 | Cc1cc(NC(=O)CSc2nc(C3CCCCC3)nc3ccccc23)no1 | 18.9%
10 | COC1CCN(C(=O)c2cc(COc3ccc(-n4cncn4)cc3)on2)CC1 | -18.6%
11 | CC(=O)c1cccc(NC(=S)NC(=O)c2ccccc2Br)c1 | 10.9%
12 | O=C1/C(=C/c2ccccc2F)SC(=S)N1CC(=O)N1CCCCC1c1cccnc1 (centres unmarked) | 1.73%
13 | CCOC(=O)N1CCN(CC(O)COc2ccc(OC)cc2C(C)(C)C)CC1.Cl (centres unmarked) | -12%
14 | O=C(CC1SC(N2CCCC2)=NC1=O)Nc1ccc(C(=O)N2CCCC(C(F)(F)F)C2)cc1 (centres unmarked) | 18.8%
15 | Cc1ccc(-c2cccc(C(=O)NCc3ccccc3)n2)c2ccccc12 | 17.8%
16 | Cc1ccc2c(c1)N(C(=O)CCC(=O)N1CCN(c3ccccn3)CC1)CCO2 | -52.2%
17 | Cc1ccc(Nc2nc(NCc3ccco3)c3ccccc3n2)cc1.Cl | 16.9%
18 | COc1ccccc1N1CCN(C(=O)c2cc(-c3ccc(F)cc3)[nH]c2C)CC1 | -64.5%
19 | Cc1coc2cc3oc(=O)c(CCC(=O)NCCCn4ccnc4)c(C)c3cc12 | -41.4%
20 | CN(C)C(=O)Oc1c(Cl)cc(Cl)c2ccccc12 | -36.2%
21 | Cc1ccc(N2CC(C(=O)NC3CC3)CC2=O)cc1Cl (centres unmarked) | 10%
22 | CC1(C)CC(=O)C=C(c2ccc(I)cc2)C1 | -2.72%
23 | Cc1ccc2oc(-c3ccccc3)nc2c1 | 11.3%

Row | Compound | hERG current change (%, negative = inhibition) at 10uM
24 | COCCCNC(=O)CC(NS(=O)(=O)c1ccc(F)cc1)c1ccc(OC)cc1 (centres unmarked) | -1.73%
25 | CCOC(=O)C(C)/C(C)=N\Nc1ccc([N+](=O)[O-])cc1[N+](=O)[O-] (centres unmarked) | -53.2%
26 | Nc1nc(SCc2nc3sc4c(c3c(=O)[nH]2)CCCC4)n[nH]1 | 8.47%
27 | Cc1ccc(C2=NN(CC(=O)O)C(=O)CC2)cc1 | -51.4%
28 | O=C(COc1ccc(S(=O)(=O)N2CCCC2)cc1Cl)NCc1cccnc1 | -55%
29 | Cc1c(/C=C/C(=O)c2cccs2)cnn1C | -0.723%
30 | COC(=O)c1cccc(Nc2nc(-c3ccncc3)nc3ccccc23)c1 | 28.5%
31 | Cc1cc(C)n(-c2cc(N3CCN(S(=O)(=O)c4ccc5ccccc5c4)CC3)ccc2[N+](=O)[O-])n1 | -1.13%
32 | CC(C)(C)OC(=O)N1CCC(C(=O)NCC2CCCO2)CC1 (centres unmarked) | 16.5%
33 | O=C(CSC1CC(=O)N(c2ccc(C(=O)O)cc2)C1=O)Nc1ccc2ccccc2c1 (centres unmarked) | 15.8%
34 | COc1ccc(CN2CCOCCOCCN(Cc3ccc(OC)cc3)CCOCCOCC2)cc1 | -77.3%
35 | O=C(NCCOc1ccccc1Cl)c1ncn[nH]1 | -2.83%
36 | S=C(NCc1ccccn1)Nc1ccccc1 | 16.3%
37 | O=C(Nc1ccc(F)c(Cl)c1)c1ccc2c(=O)n3c(nc2c1)CCCCC3 | -36.6%
38 | CCc1nccn1CCC(=O)NC1CC(C)(C)Cc2c1cnn2-c1ccc(C)cc1 (centres unmarked) | -22.1%
39 | Cc1occc1-c1nnc(SCC(=O)Nc2c(F)cccc2F)n1C | -7.23%
40 | CC(C)CCNC(=O)/C=C/c1ccc(Br)cc1 | 0.187%
41 | O=C(c1cccs1)N(Cc1ccc(Cl)cc1)C1CCS(=O)(=O)C1 (centres unmarked) | -41.9%
42 | Cl.c1ccc2c(N3CCNCC3)nsc2c1 | -5.8%
43 | CSCC[C@H](NC(=O)[C@@H]1CSC2c3ccccc3C(=O)N21)C(=O)N1CCC[C@H]1CO (some centres unmarked) | 1.52%
44 | CC1CCN(CC(=O)Nc2cccc([N+](=O)[O-])c2)CC1 | 3.53%
45 | CC(Oc1cccc2c1OC(C)(C)C2)C(=O)O (centres unmarked) | -5.47%
46 | CSc1nnc2c3ccccc3n(CCc3ccccc3)c2n1 | -12.1%

Row | Compound | hERG current change (%, negative = inhibition) at 10uM
47 | CC(=O)c1ccc(NC(=O)CSc2nnc3ccc(-c4ccccn4)nn23)cc1 | -10.5%
48 | Cc1c(C(=O)N2CCC(n3nccc3NC(=O)C3CC3)CC2)[nH]c2ccc(Cl)cc12 | -59.4%
49 | Cc1cc(C=C(C#N)C#N)ccc1N1CCCC1 | -65%
50 | CC1CCN(CCCNC(=O)c2cc3c(Cl)nc4ccccc4c3s2)CC1 | -66.2%
51 | Cc1ccc(Cl)c(OCC(=O)NC2CCN(Cc3ccccc3)CC2)c1 | -115%
52 | O=c1[nH]c(=O)n(-c2ccccc2F)c(O)c1C=NCCC1=CCCCC1 | 25.6%
53 | S=C(Nc1ccc2nc(-c3ccccn3)c(-c3ccccn3)nc2c1)N1CCOCC1 | -69.6%
54 | O=C(/C=C/c1ccco1)Nc1cccc2cccnc12 | -1.87%
55 | CCCCc1cc(=O)oc2cc(C)cc(OCC(=O)Nc3ccccn3)c12 | 28.6%
56 | COCc1c(C(=O)N2CCN(Cc3ccc(C#N)cc3)CC2)oc2ccccc12 | -70.2%
57 | CCOC(=O)C1=C(N)OC2=C(C(=O)CCC2)C1c1ccc(C)s1 (centres unmarked) | -54.3%
58 | CSc1ccc(CN2CCN(Cc3ccc([N+](=O)[O-])cc3)CC2)cc1.O=C(O)C(=O)O | -78.1%
59 | COc1ccc(Cl)cc1N(CC(=O)Nc1ccc2c(c1)OCO2)S(C)(=O)=O | -24%
60 | O=C1COc2ccc(S(=O)(=O)Nc3ccc4c(c3)OCO4)cc2N1 | 19.4%
61 | N#Cc1ccc(CSc2nnc(-c3cccnc3)n2-c2ccccc2)cc1 | -71.2%
62 | CCCCn1nnc(NC(=O)c2ccc(-c3cccc([N+](=O)[O-])c3)o2)n1 | -68.5%
63 | CCN(CC(=O)Nc1ccc2c(c1)OCCO2)CC(=O)Nc1ccc2c(c1)OCO2 | 28%
64 | COC(=O)C(c1ccccc1)N1CCCCCC1.Cl (centres unmarked) | 10.8%
65 | Cc1cc(CNC(=O)COc2ccc(C)c(C)c2)c2ccccc2n1 | 2.15%
66 | COC(=O)CN1C(=O)C2(OCCCO2)c2ccccc21 | -7.31%
67 | COc1ccc(CCNC(C)CCc2ccc(OC)cc2)cc1 (centres unmarked) | -13%
68 | Cn1c(Cn2c(=O)sc3ccccc32)nnc1SCc1cccc(F)c1 | -11.6%
69 | CC(=O)Nc1ccc(S(=O)(=O)N2CCSC2c2ccc(C)cc2)cc1 (centres unmarked) | 2.9%

Row | Compound | hERG current change (%, negative = inhibition) at 10uM
70 | CCOc1cc2c(cc1C=O)OC(C)C2 (centres unmarked) | 22.1%
71 | C/C(=C\C(=S)Nc1ccccc1)Nc1ccccc1 | 22.4%
72 | C=CCSc1nnc(C)c(/C=C/Nc2ccc(Cl)cc2)n1 | -9.44%
73 | CC1CCC(C(C)C)C(OCC(O)CN2CCN(Cc3ccccc3)CC2)C1.Cl (centres unmarked) | -66.5%
74 | Cc1nn(CC(=O)N2CCN(Cc3ccccc3)CC2)c(=O)c2ccccc12 | -2.85%
75 | CCCCNC(=O)C1CC(c2ccc(C(F)(F)F)cc2)=NO1 (centres unmarked) | 3.73%
76 | Clc1ccccc1Cn1nnc(-c2ccccc2)n1 | 4.02%
77 | O=C(C1CCCN(S(=O)(=O)c2cccc3cccnc23)C1)N1CCN(c2ccc(F)cc2)CC1 (centres unmarked) | -67.5%
78 | Cc1cc(C)c2[nH]c(O)c(N=NC3=NC(=O)CS3)c2c1 | -19.6%
79 | O=C(COC(=O)c1ncc(Cl)c(Cl)c1Cl)NC(=O)c1ccccc1 | 14.9%
80 | Cc1ccc(C(=O)N(Cc2cccs2)C2CCS(=O)(=O)C2)cc1 (centres unmarked) | 0.98%
81 | NC(=O)c1cc(Cc2ccccc2)sc1NC(=O)c1ccco1 | -13.6%
82 | Cc1ccc(Cl)cc1NC(=O)CN1CCN(S(=O)(=O)N2CCC(C)CC2)CC1 | -41.3%
83 | CC1(C)OC(=O)C(=CNc2ccccc2)C(=O)O1 | -4.48%
84 | N#C/C(C(=O)NCc1ccccc1)=C1/N=C(NC(=O)c2ccco2)c2ccccc21 | 10.3%
85 | CCS(=O)(=O)Nc1cccc(C2=NN(S(=O)(=O)CC)C(c3ccccc3)C2)c1 (centres unmarked) | 1.69%
86 | O=C1c2ccccc2C(=O)N1c1ccc(S(=O)(=O)N2CCCCC2)cc1 | 15.4%
87 | CCOC(=O)c1[nH]ncc1CN1CCCC(C(=O)c2ccc(C(C)(C)C)cc2)C1 (centres unmarked) | -17.6%
88 | CCOc1ccc(S(=O)(=O)N2CCN(CC(O)COc3cccc([N+](=O)[O-])c3)CC2)cc1 (centres unmarked) | -65.5%
89 | Cc1c(NC(=O)CSc2n[nH]c(-c3ccccc3)n2)c(=O)n(-c2ccccc2)n1C | 3.93%
